Active and inactive are the calls of the source. Unless noted, the rule behind the calls is not given here.
Assays:
[1] = compounds binding Alexa647 anti-His antibody – biochemical, small-molecule microarray, 635 nm fluorescence, artefact control for SMM control protein annotation, primary screen (AID 1128); details: higher = more signal;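 note: score merges feature fluorescence with signal-to-noise for each printed compound spot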
[2] = test system: Human papillomavirus type 1a E7 protein (residues 1-88); experiment: HPV1a E7 small-molecule binders, primary screen, biochemical, small-molecule microarray, residues 1-88, 635 nm (AID 1129); details: small-molecule microarray binding, fluorescence 635 nm; higher = more signal
[3] = biological target: Focal adhesion kinase 1 (Homo sapiens) (UniProt Q05397); experiment: PTK2 protein binding on printed compound slides – biochemical, small-molecule microarray, 635/667 nm fluorescence, BSA, DTT, primary screen (AID 1130); details: 635 nm fluorescence, higher = more signal;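 note: composite of spot emission at 667 nm and signal to noise over triplicate slides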
[4] = test system: Fibrinogen (Alexa647-labelled); experiment: Alexa647-fibrinogen binding to printed small molecules – biochemical, small-molecule microarray, 635/667 nm fluorescence, artefact control for SMM control-protein annotation, profiling panel (AID 1131); details: fibrinogen-A647 binding fluorescence, higher = more signal;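 note: z-score merges 667 nm fluorescence with per-spot signal-to-noise over triplicate slides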
[5] = biological target: Follistatin (Homo sapiens) (UniProt P19883); experiment: FST protein binding to printed compounds – biochemical, small-molecule microarray, 635/667 nm fluorescence, primary screen (AID 1132); details: 635 nm fluorescence, higher = more signal
[6] = biological target: Fibroblast growth factor 2 (Homo sapiens) (UniProt P09038); experiment: basic fibroblast growth factor binding to printed compounds – biochemical, small-molecule microarray, 635/667 nm fluorescence, primary screen (AID 1133); details: FGF2, fluorescence 635/667, higher = more signal
[7] = JC-1 mitochondrial potential readout, lung cancer cells – cell-based, A549, JC-1 fluorescence, basal, 24 h, 100 nL, profiling panel (AID 1138); details: higher = more signal;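 note: A549 lung adenocarcinoma cells under basal conditions with no added stimulus; test concentration not given here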
Lefty1 = Lefty1 protein binding to printed compounds – biochemical, small-molecule microarray, 635/667 nm fluorescence, primary screen (AID 1139); details: fluorescence 635/667, higher = more signal
[8] = test system: wheat germ agglutinin (Triticum aestivum), Alexa647-labelled; experiment: Alexa647-WGA lectin binding to printed small molecules – biochemical, small-molecule microarray, 635/667 nm fluorescence, artefact control for SMM control-protein annotation, profiling panel (AID 1140); details: WGA-A647 binding, 635 nm fluorescence, higher = more signal;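 note: score merges 667 nm feature emission with signal to noise over triplicate slides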
[9] = biological target: Luciferin 4-monooxygenase (Photinus pyralis) (UniProt P08659); experiment: inhibition of purified Photinus pyralis luciferase – biochemical, luminescence, purified enzyme, 2006 set, primary screen (AID 1141); details: purified firefly luciferase, SteadyGlo luminescence, 30 min; higher = more signal, called active from +8 up or from −8 down;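 note: cell-free assay with purified firefly luciferase at 100 ng per well in PBS; test concentration not given here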
[10] = test system: Wnt5a (protein binding on small-molecule microarray); experiment: small molecules binding Wnt5a protein – biophysical, small-molecule microarray, 635/667 nm fluorescence, primary screen (AID 1142); details: 635 nm fluorescence, higher = more signal;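 note: fluorescence read at 667 nm with signal to noise per printed feature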
[11] = ATP-based viability of Huh7 replicon cells – cell-based, CellTiter-Glo luminescence, basal, 48 h, cytotoxicity control for HCV replication inhibitor project, primary screen (AID 1143); details: higher = more signal, called active from +8 up or from −8 down;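 note: Huh7 hepatoma cells carrying a hepatitis C replication reporter with no stimulus; test concentration not given here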
[12] = Pseudomonas biofilm growth suppression – PAO1 strain, BacTiter-Glo luminescence, LB-PBS, primary screen (AID 1144); details: P. aeruginosa PAO1 biofilm, 12 h, higher = more signal
[13] = basal CRE-LacZ reporter activity in PC12 – cell-based, unstimulated, primary screen (AID 1145); details: no forskolin, luminescence, 4.5 h, higher = more signal, called active from +8 up or from −8 down
[14] = forskolin-driven CRE-LacZ activity in PC12 – cell-based, CRE-LacZ reporter, forskolin-stimulated, primary screen (AID 1146); details: luminescence, 4.5 h, higher = more signal, called active from +8 up or from −8 down;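 note: PC12 cells with 6xCRE LacZ reporter stimulated by forskolin 10 µM; beta-galactosidase reporter signal reflecting CREB driven transcription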
[15] = biological target: Streptavidin (Streptomyces avidinii) (UniProt P22629); experiment: compounds binding control protein streptavidin – biophysical, small-molecule microarray, 635/667 nm fluorescence, artefact control for SMM compound annotation, primary screen (AID 1147); details: higher = more signal;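 note: signal reflects streptavidin binding to arrayed compounds as a control protein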
[16] = probe aInhba binding on compound microarray – biochemical, small-molecule microarray, 635/667 nm fluorescence, primary screen (AID 1148); details: higher = more signal;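 note: score merges 667nm spot fluorescence with signal-to-noise for antibody binding to printed compounds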
Torsin-1A (Homo sapiens) [17] = biological target: Torsin-1A (Homo sapiens) (UniProt O14656); experiment: TOR1A wild-type binding on microarray – cell lysate, small-molecule microarray, lysate, 635/667 nm, primary screen (AID 1149); details: COS7 hTOR1A-WT lysate, 635 nm fluorescence, higher = more signal
Torsin-1A (Homo sapiens) [18] = biological target: Torsin-1A (Homo sapiens) (UniProt O14656); experiment: torsin A mutant lysate binding on microarrays – cell lysate, small-molecule microarray, COS7 lysate, 635/667 nm fluorescence, primary screen (AID 1150); details: COS7 hTOR1A mutant lysate, 635 nm fluorescence, higher = more signal;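 note: score pools 667 nm emission and signal to noise measuring lysate protein binding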
[19] = test system: Sonic hedgehog protein (Shh); experiment: Sonic hedgehog microarray binding compounds – biochemical, small-molecule microarray, 635/667 nm fluorescence, primary screen (AID 1151); details: 635 nm fluorescence, higher = more signal;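 note: Shh protein binding to compounds spotted on small-molecule microarray slides; score combines spot fluorescence intensity with signal-to-noise across triplicate slides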

Streptavidin (Streptomyces avidinii), sequence (P22629 whole entry, looked up): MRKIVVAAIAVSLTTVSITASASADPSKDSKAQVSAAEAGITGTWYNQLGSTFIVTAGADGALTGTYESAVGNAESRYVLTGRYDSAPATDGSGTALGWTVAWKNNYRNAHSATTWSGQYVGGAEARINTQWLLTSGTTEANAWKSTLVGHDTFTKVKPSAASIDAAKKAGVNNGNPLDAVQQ
Follistatin (Homo sapiens), sequence (P19883 whole entry, looked up): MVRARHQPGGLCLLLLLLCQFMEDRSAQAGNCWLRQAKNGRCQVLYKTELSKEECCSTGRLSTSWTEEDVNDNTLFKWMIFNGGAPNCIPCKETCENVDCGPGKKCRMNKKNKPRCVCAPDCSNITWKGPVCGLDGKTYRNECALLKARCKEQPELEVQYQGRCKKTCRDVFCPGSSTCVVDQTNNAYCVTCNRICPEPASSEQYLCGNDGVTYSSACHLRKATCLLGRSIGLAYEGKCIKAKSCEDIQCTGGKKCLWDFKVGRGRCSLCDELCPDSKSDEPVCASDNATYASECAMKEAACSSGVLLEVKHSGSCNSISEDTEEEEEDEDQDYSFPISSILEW
Focal adhesion kinase 1 (Homo sapiens), sequence (Q05397 whole entry, looked up): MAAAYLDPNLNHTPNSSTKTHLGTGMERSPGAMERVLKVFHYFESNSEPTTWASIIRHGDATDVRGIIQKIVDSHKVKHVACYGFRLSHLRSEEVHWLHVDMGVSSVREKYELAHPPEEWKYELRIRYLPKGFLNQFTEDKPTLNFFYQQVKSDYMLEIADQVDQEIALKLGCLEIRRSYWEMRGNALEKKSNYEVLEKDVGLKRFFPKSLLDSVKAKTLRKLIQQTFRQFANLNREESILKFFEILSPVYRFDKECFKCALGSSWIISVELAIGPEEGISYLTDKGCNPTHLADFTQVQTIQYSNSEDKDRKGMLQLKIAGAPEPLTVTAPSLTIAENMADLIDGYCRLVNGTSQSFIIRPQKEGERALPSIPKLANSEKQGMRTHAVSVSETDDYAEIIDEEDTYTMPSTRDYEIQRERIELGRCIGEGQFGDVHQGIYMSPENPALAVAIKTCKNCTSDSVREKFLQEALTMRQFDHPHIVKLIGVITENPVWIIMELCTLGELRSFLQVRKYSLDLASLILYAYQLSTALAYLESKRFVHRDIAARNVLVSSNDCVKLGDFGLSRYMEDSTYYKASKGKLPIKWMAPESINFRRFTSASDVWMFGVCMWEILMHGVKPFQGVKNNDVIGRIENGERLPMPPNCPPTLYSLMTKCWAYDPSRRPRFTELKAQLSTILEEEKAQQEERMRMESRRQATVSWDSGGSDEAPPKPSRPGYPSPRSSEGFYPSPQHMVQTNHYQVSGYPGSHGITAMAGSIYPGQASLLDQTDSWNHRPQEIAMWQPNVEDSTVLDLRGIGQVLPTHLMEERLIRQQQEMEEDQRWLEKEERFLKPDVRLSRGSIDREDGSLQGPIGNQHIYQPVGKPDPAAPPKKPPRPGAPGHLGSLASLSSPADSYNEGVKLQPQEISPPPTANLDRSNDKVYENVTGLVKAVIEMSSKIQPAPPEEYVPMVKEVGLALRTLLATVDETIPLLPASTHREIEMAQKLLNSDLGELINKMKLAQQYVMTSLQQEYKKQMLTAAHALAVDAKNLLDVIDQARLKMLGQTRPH
Luciferin 4-monooxygenase (Photinus pyralis), sequence (P08659 whole entry, looked up): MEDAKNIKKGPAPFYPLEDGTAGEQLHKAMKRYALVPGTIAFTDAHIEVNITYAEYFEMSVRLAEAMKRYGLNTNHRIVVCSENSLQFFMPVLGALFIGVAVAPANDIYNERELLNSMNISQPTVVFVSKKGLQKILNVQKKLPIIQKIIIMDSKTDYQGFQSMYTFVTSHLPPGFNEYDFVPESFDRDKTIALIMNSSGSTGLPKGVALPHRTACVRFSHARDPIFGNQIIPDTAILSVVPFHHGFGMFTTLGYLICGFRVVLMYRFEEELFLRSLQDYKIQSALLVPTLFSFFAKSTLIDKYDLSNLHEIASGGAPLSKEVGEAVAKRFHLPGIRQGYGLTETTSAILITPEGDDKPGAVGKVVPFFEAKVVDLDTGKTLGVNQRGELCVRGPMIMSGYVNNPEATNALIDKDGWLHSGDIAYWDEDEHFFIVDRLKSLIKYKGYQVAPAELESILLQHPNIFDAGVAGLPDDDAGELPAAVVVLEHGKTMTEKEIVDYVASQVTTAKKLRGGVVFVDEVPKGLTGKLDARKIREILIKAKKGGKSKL
Fibroblast growth factor 2 (Homo sapiens), sequence (P09038 whole entry, looked up): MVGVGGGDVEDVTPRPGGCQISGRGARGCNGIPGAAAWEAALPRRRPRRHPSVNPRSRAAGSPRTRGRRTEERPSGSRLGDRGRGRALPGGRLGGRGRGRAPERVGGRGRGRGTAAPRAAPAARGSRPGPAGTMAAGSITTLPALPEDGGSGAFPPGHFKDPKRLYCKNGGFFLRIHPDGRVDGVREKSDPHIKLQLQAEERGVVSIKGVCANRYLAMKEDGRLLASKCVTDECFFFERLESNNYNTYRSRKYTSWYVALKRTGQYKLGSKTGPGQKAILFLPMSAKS
Torsin-1A (Homo sapiens), sequence (O14656 whole entry, looked up): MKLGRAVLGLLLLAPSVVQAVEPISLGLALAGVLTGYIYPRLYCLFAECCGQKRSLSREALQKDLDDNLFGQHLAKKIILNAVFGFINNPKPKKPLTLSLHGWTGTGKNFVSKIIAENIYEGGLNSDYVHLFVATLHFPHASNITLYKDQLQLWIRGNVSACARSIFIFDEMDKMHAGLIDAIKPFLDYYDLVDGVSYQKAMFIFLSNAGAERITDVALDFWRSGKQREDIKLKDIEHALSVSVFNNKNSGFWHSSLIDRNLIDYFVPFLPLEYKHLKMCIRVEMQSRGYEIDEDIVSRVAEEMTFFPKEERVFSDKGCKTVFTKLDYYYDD

| Structure (SMILES) | composite z-score [1] | composite z-score [2] | composite z-score [3] | composite z-score [4] | composite z-score [5] | composite z-score [6] | z-score [7] | composite z-score (Lefty1) | composite z-score [8] | z-score [9] | composite z-score [10] | z-score [11] | z-score [12] | z-score [13] | z-score [14] | composite z-score [15] | composite z-score [16] | composite z-score (Torsin-1A (Homo sapiens) [17]) | composite z-score (Torsin-1A (Homo sapiens) [18]) | composite z-score [19] |
| --- | --- | --- | --- | --- | --- | --- | --- | --- | --- | --- | --- | --- | --- | --- | --- | --- | --- | --- | --- | --- |
| COC(=O)[C@H](C)NC(=O)CCC1CC(OC(=O)NCCc2ccc(F)cc2)CC2(CCCC(COC(=O)NCCOc3ccccc3)O2)O1 (stereo not given in full) | 0.989 | 1.16 | 0.821 | 0.659 | 0.826 | 0.307 | 1.08 | 1.41 | 0.309 | 0.549 (inactive) | 0.399 | -0.471 (inactive) | 0.706 (inactive) | -0.0755 (inactive) | -0.501 (inactive) | 0.56 | -0.0059 | 0.37 | 0.379 | 1.46 |
| CCOC(=O)[C@H](CC(C)C)NC(=O)CCC1CC(OC(=O)NCCc2ccc(F)cc2)CC2(CCCC(COC(=O)NCc3cccc(C(F)(F)F)c3)O2)O1 (stereo not given in full) | 0.167 | 1.15 | 0.155 | 0.619 | 0.579 | 0.987 | -0.208 | 0.549 | 0.296 | 0.507 (inactive) | 0.0465 | 0.215 (inactive) | 0.074 (inactive) | -0.437 (inactive) | 0.257 (inactive) | 0.0808 | -0.0762 | 0.0857 | 0.147 | 0.909 |
| COc1ccc(COC(=O)NN=C2C[C@@H](O)[C@@H](O)[C@@H]3[C@@H]4C(=O)N(Cc5ccc6c(c5)OCO6)C(=O)[C@@H]4CC[C@H]23)cc1 | -0.0397 | -0.474 | -0.126 | -0.261 | -1.12 | -1.21 | 0.419 | -1.06 | 0.801 | 0.506 (inactive) | -0.343 | 0.0813 (inactive) | 0.939 (inactive) | 0.96 (inactive) | 0.0695 (inactive) | 0.61 | 0.0018 | -0.878 | -0.647 | -1.32 |
| CCN1C(=O)[C@H]2[C@H]3[C@H](O)[C@H](O)CC(=NO[C@H](C)c4cn([C@H](CO)Cc5ccccc5)nn4)[C@@H]3CC[C@H]2C1=O | 3.76 | 1.07 | 0.454 | 0.932 | 0.758 | 0.474 | -0.00321 | 0.734 | 1.15 | 0.275 (inactive) | 0.217 | 0.399 (inactive) | 1.05 (inactive) | -0.385 (inactive) | -0.228 (inactive) | 0.307 | -0.105 | 0.265 | 0.556 | 0.742 |
| CC(CCC(=O)OC[C@H]1O[C@H](C#Cc2ccccc2)C=C[C@@H]1Oc1ccc(C)cc1)=NOC(C)CN1CCCc2nc(C)c(C)cc21 (stereo not given in full) | 1.09 | 0.886 | 0.659 | 0.564 | 0.686 | 0.507 | 0.238 | 0.596 | 0.418 | 0.0139 (inactive) | 0.0127 | -0.386 (inactive) | 0.0692 (inactive) | 0.336 (inactive) | 0.51 (inactive) | 0.727 | -0.0259 | 0.313 | -0.0361 | 0.298 |
| C[C@@H]1CC[C@H]2C(=O)OC(CN3C(=O)c4ccccc4C3=O)CN2[C@H]1c1ccc(Br)cc1 (stereo not given in full) | 0.194 | 0.731 | 0.246 | 0.377 | -0.145 | -0.204 | 0.0226 | 0.117 | 0.681 | -0.796 (inactive) | -0.0102 | 0.135 (inactive) | 0.447 (inactive) | 1.19 (inactive) | -0.841 (inactive) | 0.942 | -0.045 | -0.0288 | 0.396 | -0.365 |
| CC(C)(C)N1C(=O)[C@H]2[C@H]3[C@H](O)[C@H](O)CC(=NOC[C@@H](O)COCc4ccco4)[C@@H]3CC[C@H]2C1=O | -0.329 | -0.451 | -0.0584 | 0.961 | -0.396 | -0.0677 | -0.521 | -0.211 | 0.915 | -0.124 (inactive) | 0.0983 | 0.257 (inactive) | -0.579 (inactive) | 1.06 (inactive) | 0.279 (inactive) | -0.276 | -0.101 | 0.334 | 0.275 | -0.633 |
| CC(C)(C)N1C(=O)[C@H]2[C@H]3[C@H](O)[C@H](O)CC(=NNC(=O)OCc4ccccc4)[C@@H]3CC[C@H]2C1=O | 0.0938 | 0.486 | 0.32 | 0.459 | 0.258 | 0.704 | -0.202 | 0.34 | 0.433 | -0.728 (inactive) | -0.0841 | 0.633 (inactive) | -0.0893 (inactive) | -0.0258 (inactive) | 0.314 (inactive) | 0.171 | -0.13 | 0.472 | 0.322 | 0.226 |
| CC(CCC(=O)OC[C@H]1O[C@H](C#Cc2ccccc2)C=C[C@@H]1Oc1ccc(C)cc1)=NO[C@@H](C)c1cc(-c2c(C)cc(C)cc2C)no1 | 0.888 | -1.49 | -0.0556 | 0.709 | -0.921 | -0.977 | -0.00541 | -0.589 | 0.848 | 0.0957 (inactive) | -0.693 | -0.629 (inactive) | -0.702 (inactive) | 0.085 (inactive) | 1.02 (inactive) | -0.831 | -0.242 | -2.59 | -1.74 | -0.719 |
| O=C1[C@H]2[C@H]3[C@H](O)[C@H](O)CC(=NOC[C@@H](O)COCc4ccco4)[C@@H]3CC[C@H]2C(=O)N1Cc1ccccc1 | 0.381 | 1.26 | 0.728 | -0.956 | 1.37 | 0.962 | 0.0705 | 0.941 | 0.265 | 1.2 (inactive) | -0.0051 | -1.65 (inactive) | 0.969 (inactive) | -0.294 (inactive) | 0.183 (inactive) | -0.153 | -0.186 | 3.04 | 1.92 | 0.399 |

From PubChem BioAssay
